Screen size: about 310,000 compounds; about 2,200 (0.71%) showed an effect of 50% or more. Effects have a minus sign here. The full list was thinned out, with strong results kept by preference.
target: human ether-à-go-go-related gene (hERG) potassium channel (human, UniProt Q12809); experiment: primary screen, population patch clamp on CHO cells stably expressing hERG; higher = less effect of the substance
Sequence (Q12809 whole entry, looked up): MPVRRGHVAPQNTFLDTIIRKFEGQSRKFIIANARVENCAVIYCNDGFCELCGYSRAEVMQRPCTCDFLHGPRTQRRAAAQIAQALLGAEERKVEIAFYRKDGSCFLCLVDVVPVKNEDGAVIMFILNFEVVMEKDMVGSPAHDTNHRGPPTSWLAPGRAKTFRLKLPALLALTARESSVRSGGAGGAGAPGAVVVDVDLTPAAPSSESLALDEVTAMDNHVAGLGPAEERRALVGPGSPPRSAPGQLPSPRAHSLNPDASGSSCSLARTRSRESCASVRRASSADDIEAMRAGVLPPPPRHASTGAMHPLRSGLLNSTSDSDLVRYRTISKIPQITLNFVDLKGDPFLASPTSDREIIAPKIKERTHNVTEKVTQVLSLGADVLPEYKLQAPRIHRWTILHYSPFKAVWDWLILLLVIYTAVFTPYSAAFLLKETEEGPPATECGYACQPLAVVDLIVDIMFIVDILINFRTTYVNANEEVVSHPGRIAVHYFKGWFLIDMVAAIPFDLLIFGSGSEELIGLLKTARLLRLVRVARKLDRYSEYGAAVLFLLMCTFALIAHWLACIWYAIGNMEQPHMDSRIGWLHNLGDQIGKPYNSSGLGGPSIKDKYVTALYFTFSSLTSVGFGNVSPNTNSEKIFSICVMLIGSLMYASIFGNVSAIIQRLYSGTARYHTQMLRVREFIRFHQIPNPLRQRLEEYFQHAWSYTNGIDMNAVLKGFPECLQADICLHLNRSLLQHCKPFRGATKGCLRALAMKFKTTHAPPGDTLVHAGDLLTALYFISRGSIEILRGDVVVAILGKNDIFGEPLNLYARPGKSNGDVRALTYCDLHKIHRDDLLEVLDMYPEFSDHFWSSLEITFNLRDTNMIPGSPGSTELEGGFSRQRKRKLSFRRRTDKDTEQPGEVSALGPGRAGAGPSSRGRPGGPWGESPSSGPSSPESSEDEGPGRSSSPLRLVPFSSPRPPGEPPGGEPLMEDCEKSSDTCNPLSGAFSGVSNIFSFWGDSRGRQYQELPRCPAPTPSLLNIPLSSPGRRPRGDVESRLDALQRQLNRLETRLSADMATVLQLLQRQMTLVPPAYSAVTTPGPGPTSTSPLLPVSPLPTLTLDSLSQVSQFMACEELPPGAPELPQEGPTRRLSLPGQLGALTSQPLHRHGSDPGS

| SMILES | hERG current change (%, negative = inhibition) at 1uM [%] |
| --- | --- |
| O=C(CSCc1ccccn1)Nc1ccccc1 | -0.275 |
| COc1ccc(C(=O)C2CCCN(Cc3c(C)[nH]c4ccccc34)C2)c(OC)c1 (centres unmarked) | -28.6 |
| N=c1c(C(=O)NCc2ccco2)cc2c(=O)n3ccccc3nc2n1CCc1ccccc1 | -84.2 |
| O=C(c1ccc(C(F)(F)F)cc1)C1CCCN(C(=O)c2csnn2)C1 (centres unmarked) | 9.85 |
| CCCn1c(SCC(=O)N2CCN(C(=O)c3ccco3)CC2)nc2ccccc2c1=O | -84.8 |
| CCC(CC)C(=O)NCCc1ccc(F)cc1 | 10.2 |
| CCn1cc(C(=O)NCCCN2CCCC(C)C2)c(=O)c2cc(S(=O)(=O)N(C)C3CCCCC3)ccc21 (centres unmarked) | -82 |
| CSc1ncc(Sc2ccccc2)c(C(=O)O)n1 | 10.3 |
| Cc1ccccc1NC(=O)N1CCN(C/C=C/c2ccccc2)CC1 | 11 |
| Cc1ccccc1Cn1c(C)nc2ccccc21 | 10.4 |
| O=C(Nc1ccccc1)N1CCn2c(nc3ccccc32)C1 | -6.18 |
| CC1CCC(NC(=O)Cn2cnc3sccc3c2=O)CC1 (centres unmarked) | 3.74 |
| O=C(O)c1ccc2c(c1)C(=O)N(c1cc([N+](=O)[O-])ccn1)C2=O | 10.8 |
| O=C(c1ccc(Cl)cc1)C1CCCN(Cc2ccc3ncccc3c2)C1 (centres unmarked) | -2.91 |
| CCC(CC)c1nnc(NC(=O)c2ccc(N3CCCCC3)c([N+](=O)[O-])c2)s1 | -9.23 |
| COc1ccccc1C(=O)NC1CCN(C(=O)Nc2ccc(C)cc2)CC1 | 10.5 |
| CSc1ccc(CN(C)CCc2ccccn2)cc1.O=C(O)C(=O)O | -21.3 |
| CCOc1ccc(NS(=O)(=O)c2ccc3c(c2)N(C(C)=O)CCO3)cc1 | 17 |
| COc1cc(Cl)nn(-c2ccccc2)c1=O | 13.3 |

| SMILES | hERG current change (%, negative = inhibition) at 1uM [%] |
| --- | --- |
| CCOc1ccc(CN2CCC(n3nccc3NC(=O)c3ccccc3OC)CC2)cc1 | -89.4 |
| Cc1ccc(C)c2[nH]c(=O)c(CN(CCN3CCCC3)C(=O)Nc3ccc(F)cc3)cc12 | -76.6 |
| COc1cc(Nc2c3c(nc4ccccc24)CCC3)cc(OC)c1OC | -19.4 |
| Cc1c(Cl)cccc1Nc1nc(N)nc(CSC(=S)N2CCOCC2)n1 | 8.31 |
| CCOc1cc(N2CCOCC2)c(OCC)cc1NCC(=O)N1CCN(Cc2ccccc2)CC1.Cl | 9.92 |
| c1csc(-c2nc(N3CCOCC3)c3ccccc3n2)c1 | 5.11 |
| O=C(O)c1ccccc1C(=O)O | 4.51 |
| Cc1c(C(=O)N2CCN(CCc3ccccc3)CC2)oc2ccccc12 | -36 |
| OCCC1CN(Cc2cccn2-c2nccs2)CCN1C1CCCCC1 (centres unmarked) | -4.43 |
| Cc1ccc2nc3c(cc(C(=O)NCCc4ccccc4)c(=N)n3CCCN3CCOCC3)c(=O)n2c1 | -77.5 |
| COc1cc2c(cc1OC)CN(CC(=O)Nc1ccc(Cl)cc1Cl)CC2 | 2.03 |
| COc1ccc(N2CCN(C(=O)c3oc4ccccc4c3NC(=O)Cc3cccc(OC)c3)CC2)cc1 | 3.16 |
| COc1cccc(COC(=O)C2CCN(S(=O)(=O)c3ccc(Cl)cc3)CC2)c1OC | 5.7 |
| CCn1c(SCC(=O)c2ccc3c(c2)OCCO3)nnc1C(C)C | 7.74 |
| CN1CCN(c2ccc([N+](=O)[O-])cc2C(=O)Nc2ccccc2)CC1 | -59.8 |
| COc1ccccc1C(=O)Nc1ccnn1C1CCN(Cc2ncc[nH]2)CC1 | 6 |
| COc1ccc(S(=O)(=O)N2CCN(CC(=O)Nc3cccc(F)c3)CC2)cc1 | -8.66 |
| CCC(=O)c1ccc(N2CCN(C(=O)COc3ccc(F)cc3)CC2)c(F)c1 | -71.3 |
| CCn1c(C)cc(C(=O)CSc2nnnn2C2CCCC2)c1C | -9.53 |

| SMILES | hERG current change (%, negative = inhibition) at 1uM [%] |
| --- | --- |
| COC(=O)c1[nH]c2ccc(Cl)cc2c1NC(=O)CN1CCC(C(N)=O)CC1 | 10.6 |
| COc1cccc(-c2nc(CS(=O)(=O)CC(=O)NCCCN3CC(C)CC(C)C3)c(C)o2)c1 (centres unmarked) | -5.41 |
| Cc1ccc2nc(N3CCN(C(=O)c4cccs4)CC3)c(C#N)cc2c1 | -51.3 |
| Cc1ccc(NC(=S)N(CCC(C)C)C(C)c2ccncc2)c(Cl)c1 (centres unmarked) | 10.9 |
| CC(Oc1ccc(Cl)cc1)C(=O)Nc1ccccc1C(=O)N1CCOCC1 (centres unmarked) | -1.27 |
| Cl.O=[N+]([O-])c1ccccc1/C=N/NC1=NCCCCC1 | -0.325 |
| O=C(Nc1ccnn1C1CCN(Cc2ccccc2OC(F)F)CC1)c1cccnc1 | 2.05 |
| O=C(CNC(=S)N(CCCN1CCOCC1)Cc1cccs1)NCCCN1CCOCC1 | 16.3 |
| COCCCNCCC(CCC(C)C)c1ccc2c(c1)OCO2.Cl (centres unmarked) | -85.8 |
| Fc1ccc(NC(=S)NCCN2CCOCC2)c(F)c1F | 12.2 |
| N=c1c2c(ncn1Cc1ccco1)Oc1cc(O)ccc1C2c1ccccc1 (centres unmarked) | -69.5 |
| Cc1cccc(OCC(=O)Nc2ccc(S(=O)(=O)Nc3ccccn3)cc2)c1 | 17.3 |
| CNC(=S)Nc1ccc(C(N)=O)cc1 | 10.2 |
| Cc1c(O)ccc(NS(=O)(=O)c2ccccc2)c1C | 13 |
| CCOC(=O)CSc1nc2ccccc2c(=O)n1CC1CCCC1 | -63.8 |
| O=C1C(=O)N(CCN2CCOCC2)C(c2cccc(Cl)c2)/C1=C(\O)c1ccc2c(c1)OCCO2 (centres unmarked) | 2.15 |
| COc1ccccc1C1/C(=C(/O)c2ccccc2)C(=O)C(=O)N1CC(C)C (centres unmarked) | 10.7 |
| COc1ccc(CNC(=O)C(C)Sc2nc3ccccc3c(=O)n2CC2CCCO2)cc1 (centres unmarked) | -17.5 |
